# Laboratory results taken from ChEMBL document CHEMBL3988442, “University of Dundee, Small-Polar-MMV Screening Library” (2021).
# Screen size: about 48,000 compounds; about 13,000 (27%) showed an effect of 50% or more. The list shows a part of the results.
# Tested on: Wolbachia pipientis
# Experiment: Anti-Wolbachia Cell-Based Screen
# Format: functional
# Set-up: scale not given: in the data most compounds retested in dose-response had high values
# Conditions: 5 µM
row,SMILES,Percent Effect [%]
1,Cc1ccc(CNC(=O)C2CCN(C(=O)c3ccco3)CC2)n1C,1.7
2,CSCCC(C)NC(=O)N(C)Cc1cc(Cl)cn1C (stereo not given),-13.17
3,COc1cccc(CC(=O)N2CCc3ncnc(NCCO)c3CC2)c1,-0.2896
4,Cc1nc2c(c(N3CCC(O)(Cn4ccnc4)CC3)n1)CCNCC2,-21.19
5,Cc1nn(C)c2c(N3CCN(C(=O)NC4CCCCC4)CC3)ncnc12,8.343
6,COc1cccc(S(=O)(=O)N2C[C@@H](O)[C@H](N(C)C)C2)c1,179.9
7,CC(=O)N1CCN(C(=O)CNc2c(C)cccc2OC(F)F)CC1,-9.064
8,Cc1cc(CN(C)C2CCN(c3cccc(-c4cscn4)c3)CC2)on1,-19.07
9,COCCC(=O)N(C)Cc1nc(C(F)(F)F)cs1,98.57
10,Cl.Cl.Cn1cc(C(=O)NCc2cncc3c2CCN(CC2CC2)C3)cn1,108.8
11,CC(C)COC1CCN(C(=O)c2cc3ccccc3c(=O)[nH]2)CC1,-14.3
12,COC[C@@H]1CC[C@H]2[C@H](CCN2S(=O)(=O)Cc2ccccc2)O1,24.17
13,COCC1CN(S(=O)(=O)Cc2ccc(C)cc2)Cc2c1cnn2C.O=C(O)C(F)(F)F (stereo not given),-11.46
14,COc1ccccc1N1CCN(C(=O)CCn2ccc(C)n2)CC1,112.7
15,O=C1[C@@H]2CN(Cc3cc4ccccc4o3)C[C@]2(C(=O)O)CN1CC1CC1,-11.55
16,Cc1cc(C)c(C(=O)NC(c2nnc3n2CCNCC3)C(C)C)c(C)c1 (stereo not given),-5.156
17,Cc1nc(C2CCCN(C(=O)CCCn3ccnc3C)C2)no1 (stereo not given),-5.463
18,O=C(c1ccnc(-n2ccnc2)c1)N1CCCC(n2ccnc2)C1 (stereo not given),100.2
19,CCCc1n[nH]c(C2CN(C(=O)c3cncnc3C)CCO2)n1 (stereo not given),104.8
20,CN(C)c1cc2c(nn1)CCN(C(=O)C1CCc3ccccc31)C2 (stereo not given),-4.6
21,Cc1cc(CC(=O)NCC(O)COc2ccc(F)c(F)c2)no1 (stereo not given),-5.317
22,COc1ccc(F)c(-c2cc(NCCO)nc(N)n2)c1,-1.904

row,SMILES,Percent Effect [%]
1,CC(C)c1ccc(CS(=O)(=O)Cc2nc(N)nc(N(C)C)n2)cc1,-6.914
2,COc1ccc(Cl)cc1-c1cc(NC(=O)C2CNC(=O)N2)[nH]n1 (stereo not given),7.586
3,CCS(=O)(=O)c1ccc(N2CCC(NC(=O)CCC(C)C)CC2)cc1,4.61
4,c1ccc(CC2(CNCc3ncc[nH]3)CCC2)cc1,-10.87
5,Cc1ccc(CNC(=O)Cc2c(C)nc3c(c2C)c(=O)[nH]n3C)cc1,114.9
6,N#Cc1nccnc1N1CCC(c2nc(C(F)(F)F)c[nH]2)CC1,-6.885
7,CCCN1CCC(Nc2cc(-c3ccccc3)ccc2OC)CC1,9.804
8,CS(=O)(=O)CCCN1CCN(C(C#N)c2ccccc2)CC1 (stereo not given),95.09
9,Cn1cnc2cc(C(=O)NS(=O)(=O)c3ccc(F)cc3)ccc21,-13.37
10,Cc1nn(C)c(C)c1OCC(=O)N1CCCCC1,-9.266
11,CN(C)Cc1nc(C(C)(C)NC(=O)c2ccnn2C)no1,0.5486
12,CCc1nnc(CN2CCN(c3cccc(OC)c3)C(=O)C2)o1,104.5
13,CC(C)CN(C(=O)COc1ccc(C(N)=O)cc1)C1CCN(C)CC1,-11.28
14,Cc1ccc(C(=O)N2CCCCC2CNC(N)=O)s1 (stereo not given),-21.76
15,O=C(CN1CCN(CCO)CC1)NCCc1c(F)cccc1F,0.9837
16,CCSc1ccc(NC(=O)N2CCCC2c2ccncc2)cn1 (stereo not given),-0.7424
17,CN(C)CCN1CC(C(=O)NCc2cn3cccnc3n2)CC1=O (stereo not given),-11.69
18,COc1cccc(-n2cc(CN(C)Cc3ccnc(C(C)C)n3)cn2)c1,92.54
19,CC(=O)N1CC(=O)N(c2cnn(C)c2)CC12CCN(Cc1cccs1)C2.O=C(O)C(F)(F)F (stereo not given),106.8
20,CCC(CC)c1cc(CNC(=O)N2CCOC(C)C2)on1 (stereo not given),0.178
21,Cc1nc(C)n(CC2CN(CCc3ccccn3)CCO2)n1 (stereo not given),-80.6
22,COCC1CC2(CCN(CC3CC3)CC2)CN1Cc1csc(C)n1.O=C(O)C(F)(F)F.O=C(O)C(F)(F)F (stereo not given),2.06

row,SMILES,Percent Effect [%]
1,CNC(=O)CS(=O)(=O)C1CCN(S(=O)(=O)c2ccccc2Cl)CC1,17.8
2,Cc1cc(CN2CCN(C(C)c3nc(C4CC4)no3)CC2)no1 (stereo not given),2.927
3,CC(C)N1CCCC2(CCN(C(=O)CCCn3ccnc3)C2)C1=O (stereo not given),-2.08
4,CCN(CCO)C(=O)c1cc(Cn2c(C)nc3ccccc32)[nH]n1,148
5,CCOc1ccc(Oc2cc(CN)ccn2)cc1,101.1
6,Cn1c(SCc2noc(-c3ccsc3)n2)nnc1C1CCS(=O)(=O)C1 (stereo not given),-1.02
7,Cc1n[nH]c(C)c1NC(=O)C1CCCN(C(=O)NCC(C)C)C1 (stereo not given),113.5
8,O=C(O)C(c1ccc2c(c1)OCCO2)N1CCSCC1 (stereo not given),3.219
9,CCc1ccc(C(=O)O)cc1S(=O)(=O)Nc1c(C)ccn(C)c1=O,6.747
10,COCC(=O)N1CCc2nc(C(=O)Nc3cccnc3)sc2CC1,1.921
11,Cc1cc(C)n(C2CCN(S(=O)(=O)N3CCC(C)CC3)CC2)n1,84.26
12,Cc1nnc([C@H]2CCN(CCCc3ccccc3)C2)o1,-2.923
13,CC(C)Cc1noc(-c2ccc(NCc3noc(C(C)C)n3)nc2)n1,13.03
14,COc1ccc(CNC(C)c2cccc(Cl)c2)c(OC)c1OC (stereo not given),0.8374
15,CC(C)c1nnc(CN2CCCC2Cn2cncn2)o1 (stereo not given),2.76
16,c1cnnc(NCC2CN(CCN3CCCCC3)CCO2)c1 (stereo not given),-1.688
17,Cc1nn(C)c(N(C)C)c1CNCc1cnn(Cc2ccccc2)c1,0.347
18,COC1CCN(C(=O)CC2CCCC2)CC(=O)N(C)c2ccccc21 (stereo not given),104.1
19,COc1ccc(CNC(=O)N2CCCC(Nc3ccccc3)C2)cn1 (stereo not given),-13.37
20,Cc1nc2n(n1)CCN(S(=O)(=O)c1ccc(OC(F)(F)F)cc1)C2,-10.24
21,CC(NC(=O)Cc1cc2c(cc1Cl)OCCO2)c1ccncn1 (stereo not given),-8.722
